# Assay results reported in PubChem BioAssay (NCI).
# The panel holds about 79,000 compounds, 15% with a hit somewhere; the sample as a whole holds those more often. Unmarked numbers belong to inactive results. Calls of active or inactive are those of the source. Rule as the data show it: active = growth inhibition above about 70%; inactive = the rest.
# What was measured:
# [1] = NCI Yeast Anticancer Drug Screen. Data for the rad50 strain (AID 155);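 also: 0% = growth of vehicle-only cultures of the same strain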; settings: S. cerevisiae rad50 strain growth inhibition; at 50.0 µM; hits give high values
# Procedure, shortened: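 Compounds were tested on a yeast strain with an engineered DNA damage repair alteration; the reported value is growth inhibition normalised to vehicle treatment.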
# [2] = NCI Yeast Anticancer Drug Screen. Data for the mec2-1 strain (AID 157); settings: S. cerevisiae mec2-1 strain, at 50.0 µM, hits give high values
# Procedure, shortened: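 Each compound was tested on mec2-1 yeast, a strain altered in DNA damage repair or cell cycle control. Growth inhibition is reported relative to vehicle.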
# [3] = NCI Yeast Anticancer Drug Screen. Data for the sgs1 mgt1 strain (AID 161);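 also: 0% = growth of cultures given vehicle only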; settings: S. cerevisiae sgs1 mgt1 strain, at 50.0 µM, hits give high values
# Procedure, shortened: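 Mutant yeast exposed to compound; growth scored against vehicle-only wells.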
# [4] = NCI Yeast Anticancer Drug Screen. Data for the cln2 rad14 strain (AID 165);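 also: 0% = growth equal to vehicle treated cultures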; settings: S. cerevisiae cln2 rad14 strain, at 50.0 µM, hits give high values
# Procedure, shortened: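 Test compounds were added to cln2 rad14 yeast cultures; inhibition of growth was then determined by comparison with vehicle treatment.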
# [5] = NCI Yeast Anticancer Drug Screen. Data for the bub3 strain (AID 167); settings: S. cerevisiae bub3 mutant strain, at 50.0 µM, hits give high values
# Procedure, shortened: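 Growth of a checkpoint-deficient yeast mutant is measured after compound exposure. Values represent inhibition relative to vehicle.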
# [6] = NCI Yeast Anticancer Drug Screen. Data for the mlh1 rad18 strain (AID 175); settings: S. cerevisiae mlh1 rad18 strain growth inhibition; at 50.0 µM; hits give high values
# Procedure, shortened: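 Inhibition values reflect reduced growth of mutant yeast versus vehicle-treated controls following compound exposure; the mutations affect DNA damage repair.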
Compound,growth inhibition [1],growth inhibition [2],growth inhibition [3],growth inhibition [4],growth inhibition [5],growth inhibition [6]
NC(Cc1ccc(F)cc1)(C(=O)O)c1ccccc1 (configuration not stated),5.2%,28.5%,8.55%,-23.4%,5.85%,28.8%
COc1ccc(/C=C/C(=N\NC(=O)c2ccccc2)c2sc(Nc3ccc([N+](=O)[O-])cc3)nc2C)cc1OC,-13.3%,2.5%,11.1%,22.8%,30.8%,-9.85%
O=N[O-].O=N[O-].[Co].[NH-]CC[N-]CC[N-]CC[NH-],10.4%,7.2%,1.9%,3.65%,19.6%,11%
COc1ccc(OC)c(/C=C/C2=C(C)C(=O)CC(c3cc(OC)ccc3OC)C2C)c1 (configuration not stated),4.3%,12.3%,28.3%,8.75%,2.35%,4.3%
O=c1[nH]nc(SCc2ccccc2)c(=O)[nH]1,-18.1%,-3.5%,-16.6%,-5.8%,0%,-18.9%
CCc1cccc(C(C)(C)C)c1NC(=S)N/C=C(/C#N)C(N)=O,8.2%,-7.45%,16.9%,13.7%,-15.9%,11.8%
CCOC(=O)c1cc(-c2ccccc2)c(-c2ccccc2)c(-c2ccccc2)c1-c1ccccc1,28.4%,9.15%,19.6%,18.3%,2.75%,14.6%
N#Cc1cnn(-c2ccccc2)c1N,25.5%,-7.4%,-0.3%,-0.85%,-4.3%,-1.45%
C#CCCOC(=O)c1ccccc1OC(C)=O,-0.8%,-9.55%,-2.3%,11.5%,7.15%,5.15%
Cc1cc(C)c2cccc-2c(C)c1,-11.8%,-11.3%,-12.3%,-6.15%,-4.9%,-9.95%
Nc1nc(SCC(=O)O)nc(N)c1N=Nc1ccc(S(=O)(=O)NC(=O)c2ccccc2)cc1,7.3%,5.75%,-7.4%,-0.3%,0.1%,15.6%
O=c1[nH]cc(COCC(F)(F)C(F)(F)C(F)(F)C(F)F)c(=O)[nH]1,-1.35%,-14.9%,-3.7%,0.5%,-17.5%,1.2%
CCCOS(=O)(=O)O,-13.7%,-15.1%,1.7%,7%,6.65%,15.2%
NS(=O)(=O)c1ccc(NC(=O)Nc2ccccc2)cc1,-2.8%,-5.35%,1.8%,-18.1%,20.1%,22.3%
CCCCc1c2c(nc3c1CCC/C3=C\c1ccccc1)C(=O)CCC2,15.8%,9.1%,3.2%,12.2%,30.6%,18.1%
CS(=O)(=O)OC1C(OC(=O)c2ccccc2)COC(OCc2ccccc2)C1OS(C)(=O)=O (configuration not stated),-5.4%,13.2%,-11.9%,-13.3%,5.35%,5.7%
CCOC(=O)c1cnc(C)nc1Nc1ccccc1,5.75%,11.4%,-0.8%,-21.4%,0.9%,-23.7%
Clc1ccc(Cc2ccc(Br)cc2)cc1,43.6%,-10.3%,38.5%,2.45%,49%,13.2%
COC(=O)C1(C)CCCC2(C)C3CC(O)C(C(C)C)=CC3(O)CCC12 (configuration not stated),10.2%,-4.65%,15.9%,-12.6%,-1%,15.3%
CC(=O)Oc1ccc2c(c1)c1c(OC(C)=O)c(N(C)C(C)=O)cc(OC(C)=O)c1n2C,22.4%,-0.65%,3.85%,12.4%,-3.7%,5.6%
NC(=O)c1ncnc2nc[nH]c12,-14.2%,-42.5%,-9%,-29.1%,-20.4%,-10.6%

Compound,growth inhibition [1],growth inhibition [2],growth inhibition [3],growth inhibition [4],growth inhibition [5],growth inhibition [6]
Nc1ccc2ccc3ccc(N)nc3c2n1,36%,38%,40.7%,-1.8%,44.1%,17.1%
CCOC(=O)c1ccc(NC(=O)Nc2ccccc2C(=O)OC)cc1,9.95%,0.35%,2.7%,9.55%,25.4%,7.4%
C=C(C)/C=C/S(=O)c1ccccc1 (configuration not stated),-3.3%,-2.85%,10.3%,-5.35%,-16.4%,-5.15%
CC(C)C(=O)OCC1OC(n2cnc3c(=S)nc[nH]c32)C(OC(=O)C(C)C)C1OC(=O)C(C)C (configuration not stated),-6.8%,2.2%,2.4%,-13.4%,-9.55%,2.1%
C=C(C)[C@@H]1CC[C@]2(C)CC[C@]3(C)[C@H](CC[C@@H]4[C@@]5(C)CC[C@H](O)C(C)(C)[C@@H]5CC[C@]43C)[C@@H]12,-2.75%,-4.95%,-11.3%,-10.4%,-6.05%,-11.3%
O=C(c1ccc(O)c(C(=O)O)c1)c1ccc(O)c(C(=O)O)c1,10.9%,-13.9%,-5.3%,-0.7%,-19.9%,-2.85%
COCCN(CCOC)C(=O)Nc1cccc(Cl)c1,30.4%,6.3%,15.9%,8.35%,5.45%,10.2%
CC(=O)[CH-]C(=O)c1ccccc1.CC(=O)[CH-]C(=O)c1ccccc1.CCCCCCCCCCCCCCCCCC(=O)[O-].CCCCCCCCCCCCCCCCCC(=O)[O-].[Ti+4],11.2%,-11.2%,-6.55%,-9.7%,2%,-0.45%
NNc1ccc(S(=O)(=O)O)cc1Cl,8.35%,-14.4%,3.05%,4.7%,15.7%,2.45%
C=C[C@]1(C)CC(=O)C(C(C)C=O)[C@]12C(=O)Oc1cccc(C)c1C2=O (some centres not stated),63.9%,85.5% (active),79% (active),58.1%,71.8% (active),86.7% (active)
O=C1C[C@@H]2[C@@H](CCC23CCCC3)N1,17.8%,12.9%,-9.75%,20.4%,15.2%,20.6%
c1ccc(-c2ccccc2-c2ccccc2)cc1,18.1%,-4.8%,10.6%,-2.75%,-8.15%,20.8%
O=[N+]([O-])c1cccc(S(=O)(=O)NC2c3ccccc3Oc3ccccc32)c1,22%,-3.65%,26.9%,21.4%,-10.7%,24.8%
COC1/C=C\OC2(C)Oc3c(C)c(O)c4c(c3C2=O)C(=O)C(Br)=C(NC(=O)/C(C)=C\C=C/C(C)C(O)C(C)C(O)C(C)C(OC(C)=O)C1C)C4=O (configuration not stated),16.1%,13.8%,22.4%,22.2%,14.8%,20.5%
c1ccc(-c2cc3c(nn2)[nH]c2ccccc23)cc1,14.4%,-1.95%,-2.25%,-30.2%,-15.8%,8.9%
CC12OC(=O)C(C#N)C1(C)C1C(=O)CCCC12 (configuration not stated),-2.8%,-7.55%,7.4%,1.9%,-0.3%,-8.55%
O=C1NC(c2ccc(Cl)cc2)(c2ccc(Cl)cc2)C(=O)N1Cl,-4.8%,-1.6%,8.05%,16.9%,11.6%,-16.4%
COC(=O)c1c(C(=O)OC)c2ccccn2c1-c1cc(OC)c(Br)c(=O)o1,-0.2%,-17.8%,-7.6%,-18.9%,-4.15%,-105%
OC1c2ccccc2CCCC1N1CCCCC1 (configuration not stated),41%,5.35%,27.8%,6.75%,12.1%,16.9%
CNC(=O)c1n[nH]c(=S)[nH]c1=O,-7.4%,-4.9%,0.8%,-52.8%,-6.7%,-7.5%
CSc1c(C(=O)Nc2ccc(C)cc2)c(N)nn1-c1ccccc1,20.8%,-12.3%,20.4%,12.8%,4.35%,2.7%
